# Assays:
# Assay in all cases: SPOT peptide array binding signal intensity (averaged, normalized) (arbitrary units (background-subtracted, floor 0; scale differs between SH3 domains)); higher = stronger binding of the SH3 domain to the peptide
# ScBbc1 = target: ScBbc1
# Procedure, shortened: (§1)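 GST-SH3 fusions from four yeast species, purified on glutathione Sepharose, were incubated at 10 μg/ml overnight at 4°C on membranes of synthetic 15-mer peptides in which cysteines were replaced with serines. Binding signal is the normalized, background-subtracted spot intensity averaged over replicates, in domain-specific arbitrary units.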
# ScBem1-D1 = target: ScBem1-D1
# Procedure, shortened: as §1
# ScBzz1-D1 = target: ScBzz1-D1
# Procedure, shortened: as §1
# ScBzz1-D2 = target: ScBzz1-D2
# Procedure, shortened: as §1
# ScCyk3 = target: ScCyk3
# Procedure, shortened: as §1
# ScFus1 = target: ScFus1
# Procedure, shortened: as §1
# ScHof1 = target: ScHof1
# Procedure, shortened: as §1
# ScHse1 = target: ScHse1
# Procedure, shortened: as §1
# ScLsb1 = target: ScLsb1
# Procedure, shortened: as §1
# ScLsb2 = target: ScLsb2
# Procedure, shortened: as §1
# ScLsb3 = target: ScLsb3
# Procedure, shortened: as §1
# ScLsb4 = target: ScLsb4
# Procedure, shortened: as §1
# ScMyo3 = target: ScMyo3
# Procedure, shortened: as §1
# ScMyo5 = target: ScMyo5
# Procedure, shortened: as §1
# ScNbp2 = target: ScNbp2
# Procedure, shortened: as §1
# ScPex13 = target: ScPex13
# Procedure, shortened: as §1
# ScRvs167 = target: ScRvs167
# Procedure, shortened: as §1
# ScSho1 = target: ScSho1
# Procedure, shortened: as §1
# ScSla1-D1-D2 = target: ScSla1-D1-D2
# Procedure, shortened: as §1
# ScSla1-D3 = target: ScSla1-D3
# Procedure, shortened: as §1
# SpAbp1-D1 = target: SpAbp1-D1
# Procedure, shortened: as §1
# SpBbc1 = target: SpBbc1
# Procedure, shortened: as §1
# SpBzz1-D1 = target: SpBzz1-D1
# Procedure, shortened: as §1
# SpBzz1-D2 = target: SpBzz1-D2
# Procedure, shortened: as §1
# SpCyk3 = target: SpCyk3
# Procedure, shortened: as §1
# SpHof1 = target: SpHof1
# Procedure, shortened: as §1
# SpHof1-2 = target: SpHof1-2
# Procedure, shortened: as §1
# SpHof1-3 = target: SpHof1-3
# Procedure, shortened: as §1
# SpHse1 = target: SpHse1
# Procedure, shortened: as §1
# SpLsb1 = target: SpLsb1
# Procedure, shortened: as §1
# SpLsb4 = target: SpLsb4
# Procedure, shortened: as §1
# SpMyo1 = target: SpMyo1
# Procedure, shortened: as §1
# SpNbp2 = target: SpNbp2
# Procedure, shortened: as §1
# SpPex13 = target: SpPex13
# Procedure, shortened: as §1
# SpRvs167 = target: SpRvs167
# Procedure, shortened: as §1
# SpSla1-D1-D2 = target: SpSla1-D1-D2
# Procedure, shortened: as §1
# SpSla1-D3 = target: SpSla1-D3
# Procedure, shortened: as §1
binder,measurement,setting,value
NLPKRKPPKLQGPFS,SPOT peptide array binding signal intensity,ScBbc1,6.25
same,SPOT peptide array binding signal intensity,ScBem1-D1,16
same,SPOT peptide array binding signal intensity,ScBzz1-D1,39.5
same,SPOT peptide array binding signal intensity,ScBzz1-D2,4
same,SPOT peptide array binding signal intensity,ScCyk3,113
same,SPOT peptide array binding signal intensity,ScFus1,162
same,SPOT peptide array binding signal intensity,ScHof1,1.25
same,SPOT peptide array binding signal intensity,ScHse1,1280
same,SPOT peptide array binding signal intensity,ScLsb1,0.5
same,SPOT peptide array binding signal intensity,ScLsb2,3.5
same,SPOT peptide array binding signal intensity,ScLsb3,328
same,SPOT peptide array binding signal intensity,ScLsb4,21.5
same,SPOT peptide array binding signal intensity,ScMyo3,63.2
same,SPOT peptide array binding signal intensity,ScMyo5,29.5
same,SPOT peptide array binding signal intensity,ScNbp2,475
same,SPOT peptide array binding signal intensity,ScPex13,2
same,SPOT peptide array binding signal intensity,ScRvs167,23
same,SPOT peptide array binding signal intensity,ScSho1,408
same,SPOT peptide array binding signal intensity,ScSla1-D1-D2,164
same,SPOT peptide array binding signal intensity,ScSla1-D3,12.5
same,SPOT peptide array binding signal intensity,SpAbp1-D1,498
same,SPOT peptide array binding signal intensity,SpBbc1,1.5
same,SPOT peptide array binding signal intensity,SpBzz1-D1,382
same,SPOT peptide array binding signal intensity,SpBzz1-D2,0.5
same,SPOT peptide array binding signal intensity,SpCyk3,1
same,SPOT peptide array binding signal intensity,SpHof1,117
same,SPOT peptide array binding signal intensity,SpHof1-2,3.25
same,SPOT peptide array binding signal intensity,SpHof1-3,475
same,SPOT peptide array binding signal intensity,SpHse1,722
same,SPOT peptide array binding signal intensity,SpLsb1,5
same,SPOT peptide array binding signal intensity,SpLsb4,756
same,SPOT peptide array binding signal intensity,SpMyo1,254
same,SPOT peptide array binding signal intensity,SpNbp2,82.5
same,SPOT peptide array binding signal intensity,SpPex13,5
same,SPOT peptide array binding signal intensity,SpRvs167,7.17
same,SPOT peptide array binding signal intensity,SpSla1-D1-D2,≤ 0
same,SPOT peptide array binding signal intensity,SpSla1-D3,1
